PMC9911399, “Two distinct binding modes provide the RNA-binding protein RbFox with extraordinary sequence specificity”
Residue numbers refer to the chain shown, from its start. The full ranking holds about 16,000 sequences; the median of “ka relative to ugcaugu” is about 0.0091, and the highest 2% start at about 0.032. Many of the other results were omitted from the sample, so the highest values are more common in it than they were.

T1: RBFOX1 RRM (Homo sapiens, UniProt Q9NWB1 109-208)
T1 sequence: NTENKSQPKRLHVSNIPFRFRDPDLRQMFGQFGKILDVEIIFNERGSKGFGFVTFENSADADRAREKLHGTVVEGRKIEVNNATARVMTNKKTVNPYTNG

B1: GCUGUAU (DNA:RNA)
RNA: GGGAGACCGGAAUUCAGAUUGUCCGCUGUAUUUAAAUCCCGUCGUAGCCACCA
DNA 1: CAATCTGAATTCCGGTCTCCC
DNA 2: TGGTGGCTACGACGGGATT
B2: AUACGAU (DNA:RNA)
RNA: B1 RNA with G25A, C26U, U27A, G28C, U29G
DNA 1: CAATCTGAATTCCGGTCTCCC
DNA 2: TGGTGGCTACGACGGGATT
B3: AUUCUCC (DNA:RNA)
RNA: B1 RNA with G25A, C26U, G28C, A30C, U31C
DNA 1: CAATCTGAATTCCGGTCTCCC
DNA 2: TGGTGGCTACGACGGGATT
B4: CACCUGC (DNA:RNA)
RNA: B1 RNA with G25C, C26A, U27C, G28C, A30G, U31C
DNA 1: CAATCTGAATTCCGGTCTCCC
DNA 2: TGGTGGCTACGACGGGATT
B5: CGUACUC (DNA:RNA)
RNA: B1 RNA with G25C, C26G, G28A, U29C, A30U, U31C
DNA 1: CAATCTGAATTCCGGTCTCCC
DNA 2: TGGTGGCTACGACGGGATT
B6: GGGUCGU (DNA:RNA)
RNA: B1 RNA with C26G, U27G, G28U, U29C, A30G
DNA 1: CAATCTGAATTCCGGTCTCCC
DNA 2: TGGTGGCTACGACGGGATT
B7: GGGGUAC (DNA:RNA)
RNA: B1 RNA with C26G, U27G, U31C
DNA 1: CAATCTGAATTCCGGTCTCCC
DNA 2: TGGTGGCTACGACGGGATT
B8: GUACUCU (DNA:RNA)
RNA: B1 RNA with C26U, U27A, G28C, A30C
DNA 1: CAATCTGAATTCCGGTCTCCC
DNA 2: TGGTGGCTACGACGGGATT
B9: GGGUACU (DNA:RNA)
RNA: B1 RNA with C26G, U27G, G28U, U29A, A30C
DNA 1: CAATCTGAATTCCGGTCTCCC
DNA 2: TGGTGGCTACGACGGGATT
B10: GGGGUCG (DNA:RNA)
RNA: B1 RNA with C26G, U27G, A30C, U31G
DNA 1: CAATCTGAATTCCGGTCTCCC
DNA 2: TGGTGGCTACGACGGGATT
B11: GGGUCCG (DNA:RNA)
RNA: B1 RNA with C26G, U27G, G28U, U29C, A30C, U31G
DNA 1: CAATCTGAATTCCGGTCTCCC
DNA 2: TGGTGGCTACGACGGGATT
B12: GGGGAGA (DNA:RNA)
RNA: B1 RNA with C26G, U27G, U29A, A30G, U31A
DNA 1: CAATCTGAATTCCGGTCTCCC
DNA 2: TGGTGGCTACGACGGGATT
B13: GGUACUC (DNA:RNA)
RNA: B1 RNA with C26G, G28A, U29C, A30U, U31C
DNA 1: CAATCTGAATTCCGGTCTCCC
DNA 2: TGGTGGCTACGACGGGATT
B14: CGGGUCG (DNA:RNA)
RNA: B1 RNA with G25C, C26G, U27G, A30C, U31G
DNA 1: CAATCTGAATTCCGGTCTCCC
DNA 2: TGGTGGCTACGACGGGATT
B15: CGGGUAC (DNA:RNA)
RNA: B1 RNA with G25C, C26G, U27G, U31C
DNA 1: CAATCTGAATTCCGGTCTCCC
DNA 2: TGGTGGCTACGACGGGATT
B16: GGGGUCC (DNA:RNA)
RNA: B1 RNA with C26G, U27G, A30C, U31C
DNA 1: CAATCTGAATTCCGGTCTCCC
DNA 2: TGGTGGCTACGACGGGATT
B17: AGCUCAC (DNA:RNA)
RNA: B1 RNA with G25A, C26G, U27C, G28U, U29C, U31C
DNA 1: CAATCTGAATTCCGGTCTCCC
DNA 2: TGGTGGCTACGACGGGATT
B18: ACUGACU (DNA:RNA)
RNA: B1 RNA with G25A, U29A, A30C
DNA 1: CAATCTGAATTCCGGTCTCCC
DNA 2: TGGTGGCTACGACGGGATT
B19: UAAAUCG (DNA:RNA)
RNA: B1 RNA with G25U, C26A, U27A, G28A, A30C, U31G
DNA 1: CAATCTGAATTCCGGTCTCCC
DNA 2: TGGTGGCTACGACGGGATT
B20: GAAAAGU (DNA:RNA)
RNA: B1 RNA with C26A, U27A, G28A, U29A, A30G
DNA 1: CAATCTGAATTCCGGTCTCCC
DNA 2: TGGTGGCTACGACGGGATT
B21: AGAAACC (DNA:RNA)
RNA: GGGAGACCGGAAUUCAGAUUGUCCAGAAACCUUAAAUCCCGUCGUAGCCACCA
DNA 1: CAATCTGAATTCCGGTCTCCC
DNA 2: TGGTGGCTACGACGGGATT
B22: CUCAAUG (DNA:RNA)
RNA: B21 RNA with A25C, G26U, A27C, C30U, C31G
DNA 1: CAATCTGAATTCCGGTCTCCC
DNA 2: TGGTGGCTACGACGGGATT
B23: CGCGAUA (DNA:RNA)
RNA: B21 RNA with A25C, A27C, A28G, C30U, C31A
DNA 1: CAATCTGAATTCCGGTCTCCC
DNA 2: TGGTGGCTACGACGGGATT
B24: ACCAGGG (DNA:RNA)
RNA: B21 RNA with G26C, A27C, A29G, C30G, C31G
DNA 1: CAATCTGAATTCCGGTCTCCC
DNA 2: TGGTGGCTACGACGGGATT
B25: GUCCCCC (DNA:RNA)
RNA: B21 RNA with A25G, G26U, A27C, A28C, A29C
DNA 1: CAATCTGAATTCCGGTCTCCC
DNA 2: TGGTGGCTACGACGGGATT
B26: ACUCCAA (DNA:RNA)
RNA: B1 RNA with G25A, G28C, U29C, U31A
DNA 1: CAATCTGAATTCCGGTCTCCC
DNA 2: TGGTGGCTACGACGGGATT
B27: ACCAGAU (DNA:RNA)
RNA: B1 RNA with G25A, U27C, G28A, U29G
DNA 1: CAATCTGAATTCCGGTCTCCC
DNA 2: TGGTGGCTACGACGGGATT
B28: AAGCGUC (DNA:RNA)
RNA: B21 RNA with G26A, A27G, A28C, A29G, C30U
DNA 1: CAATCTGAATTCCGGTCTCCC
DNA 2: TGGTGGCTACGACGGGATT
B29: CAUGGGA (DNA:RNA)
RNA: B1 RNA with G25C, C26A, U29G, A30G, U31A
DNA 1: CAATCTGAATTCCGGTCTCCC
DNA 2: TGGTGGCTACGACGGGATT
B30: GUCGGCC (DNA:RNA)
RNA: B21 RNA with A25G, G26U, A27C, A28G, A29G
DNA 1: CAATCTGAATTCCGGTCTCCC
DNA 2: TGGTGGCTACGACGGGATT
B31: UUGGUUG (DNA:RNA)
RNA: B1 RNA with G25U, C26U, U27G, A30U, U31G
DNA 1: CAATCTGAATTCCGGTCTCCC
DNA 2: TGGTGGCTACGACGGGATT
B32: UUGGUCC (DNA:RNA)
RNA: B21 RNA with A25U, G26U, A27G, A28G, A29U
DNA 1: CAATCTGAATTCCGGTCTCCC
DNA 2: TGGTGGCTACGACGGGATT
B33: UUGUUCG (DNA:RNA)
RNA: B21 RNA with A25U, G26U, A27G, A28U, A29U, C31G
DNA 1: CAATCTGAATTCCGGTCTCCC
DNA 2: TGGTGGCTACGACGGGATT
B34: UCCUUGG (DNA:RNA)
RNA: B1 RNA with G25U, U27C, G28U, A30G, U31G
DNA 1: CAATCTGAATTCCGGTCTCCC
DNA 2: TGGTGGCTACGACGGGATT
B35: UUGGUCG (DNA:RNA)
RNA: B1 RNA with G25U, C26U, U27G, A30C, U31G
DNA 1: CAATCTGAATTCCGGTCTCCC
DNA 2: TGGTGGCTACGACGGGATT
B36: UUGUCCG (DNA:RNA)
RNA: B21 RNA with A25U, G26U, A27G, A28U, A29C, C31G
DNA 1: CAATCTGAATTCCGGTCTCCC
DNA 2: TGGTGGCTACGACGGGATT
B37: GGCCUUG (DNA:RNA)
RNA: B1 RNA with C26G, U27C, G28C, A30U, U31G
DNA 1: CAATCTGAATTCCGGTCTCCC
DNA 2: TGGTGGCTACGACGGGATT
B38: GUGGUCC (DNA:RNA)
RNA: B1 RNA with C26U, U27G, A30C, U31C
DNA 1: CAATCTGAATTCCGGTCTCCC
DNA 2: TGGTGGCTACGACGGGATT
B39: GUCCUUG (DNA:RNA)
RNA: B1 RNA with C26U, U27C, G28C, A30U, U31G
DNA 1: CAATCTGAATTCCGGTCTCCC
DNA 2: TGGTGGCTACGACGGGATT
B40: UUGUUGG (DNA:RNA)
RNA: B1 RNA with G25U, C26U, U27G, G28U, A30G, U31G
DNA 1: CAATCTGAATTCCGGTCTCCC
DNA 2: TGGTGGCTACGACGGGATT
B41: GGCGGCC (DNA:RNA)
RNA: B21 RNA with A25G, A27C, A28G, A29G
DNA 1: CAATCTGAATTCCGGTCTCCC
DNA 2: TGGTGGCTACGACGGGATT

The binders below were run against T1, RBFOX1 RRM (assay: EMSA; HiTS-Eq, 1 nM pool, 10 min; buffer printed only for the single-RNA assays: 10 mM Tris pH 7.5, 150 mM NaCl, 3.4 mM EDTA, 0.001% NP-40, 30 C). Conditions: tags: His6 N-terminal (pET28a); label: 5' 32P.
In short: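 Purified wild-type or mutant RbFox RRM at increasing concentrations was equilibrated with 1 nM of 5′-radiolabelled RNA carrying 7 randomized nucleotides for 10 min in 50 µL. Unbound RNA was separated by 8% native PAGE and sequenced. Relative association constants came from read-count changes of each RNA species compared with the control reaction, normalised to the cognate motif.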

First: B1
Second: B2
The binding signal of the first is higher: 0.013 KA relative to UGCAUGU for the first, 0.00313 KA relative to UGCAUGU for the second.

First: B3
Second: B4
The binding signal of the first is lower: 0.00179 KA relative to UGCAUGU for the first, 0.00791 KA relative to UGCAUGU for the second.

First: B5
Second: B6
The binding signal of the first is lower: 0.00584 KA relative to UGCAUGU for the first, 0.0214 KA relative to UGCAUGU for the second.

First: B7
Second: B8
The binding signal of the first is higher: 0.0356 KA relative to UGCAUGU for the first, 0.0101 KA relative to UGCAUGU for the second.

First: B9
Second: B10
The binding signal of the first is lower: 0.0165 KA relative to UGCAUGU for the first, 0.0492 KA relative to UGCAUGU for the second.

First: B11
Second: B12
The binding signal of the first is higher: 0.0257 KA relative to UGCAUGU for the first, 0.0242 KA relative to UGCAUGU for the second.

First: B13
Second: B14
The binding signal of the first is lower: 0.032 KA relative to UGCAUGU for the first, 0.0322 KA relative to UGCAUGU for the second.

First: B15
Second: B16
The binding signal of the first is higher: 0.0309 KA relative to UGCAUGU for the first, 0.0259 KA relative to UGCAUGU for the second.

First: B17
Second: B18
The binding signal of the first is lower: 0.00457 KA relative to UGCAUGU for the first, 0.00677 KA relative to UGCAUGU for the second.

First: B19
Second: B20
The binding signal of the first is higher: 0.00678 KA relative to UGCAUGU for the first, 0.00662 KA relative to UGCAUGU for the second.

First: B21
Second: B22
The binding signal of the first is higher: 0.00391 KA relative to UGCAUGU for the first, 0.00378 KA relative to UGCAUGU for the second.

First: B23
Second: B24
The binding signal of the first is higher: 0.00807 KA relative to UGCAUGU for the first, 0.00782 KA relative to UGCAUGU for the second.

First: B25
Second: B26
The binding signal of the first is higher: 0.0163 KA relative to UGCAUGU for the first, 0.000959 KA relative to UGCAUGU for the second.

First: B27
Second: B28
The binding signal of the first is lower: 0.00102 KA relative to UGCAUGU for the first, 0.00965 KA relative to UGCAUGU for the second.

First: B29
Second: B30
The binding signal of the first is lower: 0.00261 KA relative to UGCAUGU for the first, 0.0169 KA relative to UGCAUGU for the second.

Compared with B31, B32 is lower in binding signal: 0.0398 KA relative to UGCAUGU for the first, 0.0262 KA relative to UGCAUGU for the second.

Compared with B33, B34 is lower in binding signal: 0.0364 KA relative to UGCAUGU for the first, 0.0132 KA relative to UGCAUGU for the second.

Compared with B35, B36 is lower in binding signal: 0.0376 KA relative to UGCAUGU for the first, 0.0163 KA relative to UGCAUGU for the second.

First: B37
Second: B38
The binding signal of the first is higher: 0.0328 KA relative to UGCAUGU for the first, 0.0226 KA relative to UGCAUGU for the second.

First: B39
Second: B40
The binding signal of the first is lower: 0.0114 KA relative to UGCAUGU for the first, 0.0248 KA relative to UGCAUGU for the second.

For B41, the binding signal was 0.0183 KA relative to UGCAUGU.
